The values below come from the supplement of paper PMC10105736.

Values without a mark were called inactive.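 The calls were made as follows: active = MAPPIT score above the 99th percentile of random reference set scores in the same batch; inactive = at or below it.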

What all share (test): MAPPIT interaction score (arbitrary units); higher = stronger binary interaction signal, active = hit call of the paper
For one experiment, the target named is CG15449. Particulars: MAPPIT configuration: N-N; pair source set: Finley_Y2H.
For the next experiment, the target named is CG5946. The settings on record: MAPPIT configuration: N-N; pair source set: Finley_Y2H.
The target in another experiment is PHDP. The settings on record: MAPPIT configuration: N-N; pair source set: Finley_Y2H.
The next experiment addresses Prim2. The settings on record: MAPPIT configuration: N-N; pair source set: Finley_Y2H.
A further experiment addresses CG15347. Particulars: MAPPIT configuration: N-C; pair source set: screen_3.
The target in the next experiment is CG15369. The settings on record: MAPPIT configuration: N-N; pair source set: Finley_Y2H.
In the next experiment the target is CG32548. The settings on record: MAPPIT configuration: N-N; pair source set: Finley_Y2H.
In the next experiment the target is CG1532. Particulars: MAPPIT configuration: N-N; pair source set: Finley_Y2H.
Another experiment has as its target CG7560. Particulars: MAPPIT configuration: N-N; pair source set: Finley_Y2H.
In a further experiment the target is CG15443. The settings on record: MAPPIT configuration: N-N; pair source set: Curagen_low_conf.
Another experiment deals with Gs1. Particulars: MAPPIT configuration: N-N; pair source set: DPIM.
In another experiment the target is Mpp6. Particulars: MAPPIT configuration: N-N; pair source set: DPIM.
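Also: HEK293T cells with Epo stimulation, STAT-responsive firefly luciferase reporter, fold induction versus unstimulated cells divided by the larger fold induction of two negative controls lacking either bait or prey.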

B1: RhoGAP68F (protein)
chain: MDAHSRFAPRLPGPAINPIVDNSDEPQPSLSDLHDFEPKLEFDDTELLAPSPLEKDVMVGDFVLAEDPELEPEEDVNPLEDDFEDQLREQSENFQTPRNKCDFLGTDKQGRHIFGIYASRFPEKSQLEGFVREIIKEIEPFVENDYILVYFHQGLKEDNKPSAQFLWNSYKELDRNFRKNLKTLYVVHPTWFIRVIWNFFSPFISDKFRKKLVYISSLDELRQALGLNKLKLPDNICDLDDKLNPSRKPSTPPPSSNINASRQQQHKMATTHQFGVPLKFIVMNSPCLNSIPPIVRKCVDSLSITGVIDTEGIFRRSGNHSEIMALKERVNRGEDVDLKSVNVHVIAGLLKSFLRDLAEPLLTFELYEDVTGFLDWPKEERSRNVTQLIREKLPEENYELFKYIVEFLVRVMDCEDLNKMTSSNLAIVFGPNFLWSRSTSTSLEEIAPINAFVDFVLQNHKDIYLIDVNQRTVSVD
Turning to B1, the MAPPIT interaction score with CG15449 was 0.0825; in the experiment with CG5946, 0.206; with PHDP, 0.248; in the experiment with Prim2, 3.38 (active).

B2: aph-1 (protein)
chain: MTLPEFFGCTFIAFGPPFALFVFTIANDPVRIIILIAAAFFWLLSLLISSLWYALIPLKEFLAFGVVFSVCFQEAFRYIIYRILRSTEQGLHAVAEDTRVTDNKHILAYVSGLGFGIISGMFALVNVLADMSGPGTMGLKGGTELFFVTSAAQALSIILLHTFWSVIFFNAFDTNNYIHIGYVVFSHLFVSLITLLNANELYTTTLLINYLVTILTGVLAFRVAGGTSRSFRKFITCQ
For B2, the MAPPIT interaction score with CG15347 was 3.73.

B3: Gel (protein)
chain: MDASGAATMAVLSSLLVFLALSSSLCSAGTLNARPAFPVQSGEIQPSGQNSKQAARRVMHPSFANAGRTPGLEIWRIENFEPVIYPKTNYGKFYTGDSFIVLNTIENKKDKKLSWDVHFWLGLETSTDEAGAAAILTVQLDDLLNGGPVQHREVQDHESQLFLSYFKNGIRYEQGGVGTGFKHVETNAQGETRLFQVKGKRNVRVRQVNLSVSSMNTGDCFILDAGSDIYVYVGSQAKRVEKLKAISAANQIRDQDHNGRARVQIVDDFSTDADKQHFFDVLGSGSADQVPDESTADEDSAFERTDAAAVSLYKVSDASGKLKVDIIGQKPLTQAMLDTRECFILDTGSGIFVWVGKGATQKEKTDAMAKAQEFLRTKKYPAWTQIHRIVEGSESAPFKQYFDTWRDAGMSHSRLIRSALGIGSDELLNDDEIDSVVTQLKKSGGRAFGFMPDHGQNVIETITQYVAKPGSDEIVVSTVPFDEKLPLLGFASYVLTYNYEANNGDTGSLTYVWHGVKASAAARKRAFEEGLVGSKDGLLVQTNQGHEPRHFYKIFKGKLLTSFTALPVTAQLFRIRGTVESDVHASEVAADSSSLASSDAFVLHSGKSHKIYIWNGLGASAFEKQAAVDRFSDYWDDVELEQVEEGAEPDEFWEELNGEGQYDRSLGDDGAPLLESRLFHCHLSSGGFLKVEEVAQYEQEDLDSDDIMLLDAGDEIYLWVGYGVSEEENGKLLDTAKLYFNLEPTARSFDTVSIIRVPQGKEPRVFKRMFPNWDDNYWQNQPSYEDMKQLVIDANNEV
As to B3, the MAPPIT interaction score with CG15369 is 0.935; with CG32548, 0.0886.

B4: Nep3 (protein)
chain: MTRYKQTEFTEDDSSSIGGIQLNEATGHTGMQIRYHTARATWNWRSRNKTEKWLLITTFVMAITIFTLLIVLFTDGGSSDATKHVLHVQPHQKDCPSGNELPCLNKHCIFASSEILKSIDVTVDPCDDFYGYSCNQWIKNNPIPEGKSTWGTFGKLEQMNQLIIRNVLEKPAKSFKSDAERKAKVYYESCLDADEHMEKLGAKPMNDLLLQIGGWNVTKSGYNVANWTMGHTLKILHNKYNFNCLFGWAIGEDDKNSSRHVIQIDQGGLTLPTADYYNNKTDNHRKVLNEYIEYMTKVCVLLGANESDARAQMIGVINFEKKLANITIPLEDRRNEEAMYHPMQLRQLSKLAPFLNWTDHFDNAMQMVGRRVTDDEVVVVYAPDFLKNLSDIILKMEQTEEGKITLNNYLVWQAVRTLTSCLSKPFRDAYKGVRKALMGSDGGEEIWRYCVSDTNNVVGFAVGAIFVRQAFHGESKPAAEQMIAEIREAFKMNLQNLTWVDKQTREKAIEKANQISDMIGFPDYILDPVELDKKYAELNITPNAYFENNIQVAIYNLKSNLKRLDQPVNKTNWGMTPQTVNAYYTPTKNQIVFPAGILQTPFFDINNPKSLNFGAMGVVMGHELTHAFDDQGREYDKFGNINRWWDSKSIERFNEKSECIARQYSGYKMNGRTLNGKQTLGENIADNGGLKAAYHAYQRTKSDRDVDILKLPGLNLTHSQLFFVSFAQVWCSSTTDETNLLQMEKDPHSPSQFRVIGTLSNMKEFAEVFQCKPGKRMNPTEKCEVW
Take B4: the MAPPIT interaction score with CG15347 was -1.12.

B5: sel (protein)
chain: MLTKALILFGLLALAQGYSFTSREVKCHVCKAVVTELEEAIAKEDPHKMADVSGFRLDAQGNSISKKVRLVKSEMFLTELMEKICEKMDDYLKATYKSNGKFTLLKMIINGQMNPDSSLVDFVQDGDLNKSLGHFCNEVLEDNDEIFVKAFQAEELGNDLDIKICSEQASYCDESPVQEEYDFDGKEEL
Consider B5, for which the MAPPIT interaction score is -0.121 with CG1532 and 0.327 with CG7560.

B6: eEF5 (protein)
chain: MAELDDQFETTDSGASTTYPMQCSALRKNGFVMLKSRPCKIVEMSTSKTGKHGHAKVHMVGIDIFSNKKYEDICPSTHNMDVPNVKREDLQLIAISDDSFLTLMTESGDLREDLKVPEGELGEQLRLDFDSGKDLLCTVLKACGEECVIAIKTNTALDK
Take B6: the MAPPIT interaction score in the experiment with CG15443 is 0.896; with Gs1 it was 0.522; with Mpp6 it was -0.193.
